Assay results as given in PMC7862700, “An all-to-all approach to the identification of sequence-specific readers for epigenetic DNA modifications on cytosine”.

Legend:
Assay in all cases: DAPPL (digital affinity profiling via proximity ligation, sequencing); 10 mM Tris-HCl pH 7.5, 50 mM NaCl, 1 mM DTT, 4% glycerol, room temperature, 30 min; GST-TFs on glutathione beads, 16-mer random dsDNA library, 0.1% formaldehyde crosslink after washing; high values mean tight binding
Details in all cases: protein: recombinant; tags: N-terminal GST; dsDNA, one strand shown
FLI1 = biological target: T1, FLI1 (Homo sapiens, UniProt Q01543 1-452)
T1 sequence: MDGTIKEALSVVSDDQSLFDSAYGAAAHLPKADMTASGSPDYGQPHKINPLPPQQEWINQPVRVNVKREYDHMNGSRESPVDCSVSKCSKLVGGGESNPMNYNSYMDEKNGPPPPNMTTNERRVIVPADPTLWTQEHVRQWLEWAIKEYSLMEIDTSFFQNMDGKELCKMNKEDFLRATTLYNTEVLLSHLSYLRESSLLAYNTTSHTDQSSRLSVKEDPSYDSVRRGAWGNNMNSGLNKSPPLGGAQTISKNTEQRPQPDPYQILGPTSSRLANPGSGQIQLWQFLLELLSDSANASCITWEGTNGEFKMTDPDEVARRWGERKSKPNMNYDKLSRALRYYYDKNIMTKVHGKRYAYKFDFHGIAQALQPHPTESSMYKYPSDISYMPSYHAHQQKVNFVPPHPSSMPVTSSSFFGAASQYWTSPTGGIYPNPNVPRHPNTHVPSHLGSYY
In short: (§1)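 Binding signal is defined as a hexamer's read frequency for one factor over its frequency for the tag-only sample. To obtain reads, GST-fused human transcription factors were expressed in yeast, captured on glutathione beads, barcoded with DNA and pooled with that sample. Pools met 200 nmole of a 16-mer random double-stranded DNA library in Tris/NaCl/DTT/glycerol buffer for 30 min at room temperature before washing, 0.1% formaldehyde crosslinking, proximity ligation (BsaI/T4 ligase, 1 h, 37 °C), PCR and Illumina NextSeq500 sequencing.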

ELK1 = biological target: T2, ELK1 (Homo sapiens, UniProt P19419 1-428)
T2 sequence: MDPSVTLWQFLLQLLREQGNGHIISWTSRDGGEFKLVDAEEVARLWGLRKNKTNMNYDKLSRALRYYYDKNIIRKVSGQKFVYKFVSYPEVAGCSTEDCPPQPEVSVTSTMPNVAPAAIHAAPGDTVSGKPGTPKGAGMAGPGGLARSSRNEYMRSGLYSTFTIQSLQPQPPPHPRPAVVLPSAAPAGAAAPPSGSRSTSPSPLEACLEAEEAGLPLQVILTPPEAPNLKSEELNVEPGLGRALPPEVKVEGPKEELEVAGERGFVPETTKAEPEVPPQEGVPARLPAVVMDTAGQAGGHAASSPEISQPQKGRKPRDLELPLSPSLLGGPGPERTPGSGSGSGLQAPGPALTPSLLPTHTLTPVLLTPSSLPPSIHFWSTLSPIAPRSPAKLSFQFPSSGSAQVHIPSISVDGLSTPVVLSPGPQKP
In short: as §1

GABPA = biological target: T3, GABPA (Homo sapiens, UniProt Q06546 1-454)
T3 sequence: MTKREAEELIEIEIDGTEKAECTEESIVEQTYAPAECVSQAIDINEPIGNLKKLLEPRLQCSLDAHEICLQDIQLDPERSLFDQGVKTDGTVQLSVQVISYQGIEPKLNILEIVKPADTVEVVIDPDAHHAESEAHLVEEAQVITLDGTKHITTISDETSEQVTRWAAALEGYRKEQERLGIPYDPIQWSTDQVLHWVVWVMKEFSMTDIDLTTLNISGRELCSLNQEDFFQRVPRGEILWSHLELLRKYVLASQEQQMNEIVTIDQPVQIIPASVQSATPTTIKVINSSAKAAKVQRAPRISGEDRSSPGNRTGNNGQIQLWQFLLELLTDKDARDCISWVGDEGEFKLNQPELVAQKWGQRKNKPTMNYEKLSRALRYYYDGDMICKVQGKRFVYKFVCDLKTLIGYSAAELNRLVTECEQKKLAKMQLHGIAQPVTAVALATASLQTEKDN
In short: as §1

ERG = biological target: T4, ERG (Homo sapiens, UniProt P11308 1-479)
T4 sequence: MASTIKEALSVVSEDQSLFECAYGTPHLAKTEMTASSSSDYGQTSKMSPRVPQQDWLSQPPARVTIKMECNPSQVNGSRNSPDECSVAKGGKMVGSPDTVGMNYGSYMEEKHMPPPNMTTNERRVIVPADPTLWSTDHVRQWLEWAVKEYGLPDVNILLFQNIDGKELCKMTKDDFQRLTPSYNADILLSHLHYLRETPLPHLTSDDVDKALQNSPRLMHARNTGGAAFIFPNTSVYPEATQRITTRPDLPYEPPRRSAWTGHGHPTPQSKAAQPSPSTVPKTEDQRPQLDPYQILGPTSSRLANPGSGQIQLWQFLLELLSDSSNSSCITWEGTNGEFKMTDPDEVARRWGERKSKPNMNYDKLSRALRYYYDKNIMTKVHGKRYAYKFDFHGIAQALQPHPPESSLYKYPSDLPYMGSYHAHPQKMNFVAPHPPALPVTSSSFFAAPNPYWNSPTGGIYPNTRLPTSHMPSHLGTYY
In short: as §1

ELF1 = ELF1 (Homo sapiens, UniProt P32519 1-619)
In short: as §1

EHF = biological target: T5, EHF (Homo sapiens, UniProt Q9NZC4 1-300)
T5 sequence: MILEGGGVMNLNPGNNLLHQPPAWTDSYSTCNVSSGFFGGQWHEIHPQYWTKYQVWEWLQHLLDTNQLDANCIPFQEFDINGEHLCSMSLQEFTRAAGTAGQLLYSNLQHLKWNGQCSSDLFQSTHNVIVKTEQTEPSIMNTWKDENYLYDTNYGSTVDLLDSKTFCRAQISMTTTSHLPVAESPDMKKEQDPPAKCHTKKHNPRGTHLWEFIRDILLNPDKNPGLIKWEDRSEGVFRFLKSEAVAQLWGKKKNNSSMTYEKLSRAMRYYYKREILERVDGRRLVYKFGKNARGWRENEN
In short: as §1

SPI1 = SPI1 (Homo sapiens, UniProt P17947 1-270)
In short: as §1

SPIB = SPIB (Homo sapiens, UniProt Q01892 1-262)
In short: as §1

ELK3 = biological target: T6, ELK3 (Homo sapiens, UniProt P41970 1-407)
T6 sequence: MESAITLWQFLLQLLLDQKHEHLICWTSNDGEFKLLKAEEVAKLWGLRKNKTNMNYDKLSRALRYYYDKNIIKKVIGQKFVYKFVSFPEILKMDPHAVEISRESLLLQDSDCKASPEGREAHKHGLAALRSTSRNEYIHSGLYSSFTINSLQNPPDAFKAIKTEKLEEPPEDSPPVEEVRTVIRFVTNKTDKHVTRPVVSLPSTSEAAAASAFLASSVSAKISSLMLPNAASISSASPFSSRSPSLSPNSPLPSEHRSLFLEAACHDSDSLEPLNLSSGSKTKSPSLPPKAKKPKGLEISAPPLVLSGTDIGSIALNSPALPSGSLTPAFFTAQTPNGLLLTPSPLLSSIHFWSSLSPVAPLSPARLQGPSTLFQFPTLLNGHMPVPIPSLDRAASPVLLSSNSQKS
In short: as §1

SPIB, sequence (Q01892 whole entry): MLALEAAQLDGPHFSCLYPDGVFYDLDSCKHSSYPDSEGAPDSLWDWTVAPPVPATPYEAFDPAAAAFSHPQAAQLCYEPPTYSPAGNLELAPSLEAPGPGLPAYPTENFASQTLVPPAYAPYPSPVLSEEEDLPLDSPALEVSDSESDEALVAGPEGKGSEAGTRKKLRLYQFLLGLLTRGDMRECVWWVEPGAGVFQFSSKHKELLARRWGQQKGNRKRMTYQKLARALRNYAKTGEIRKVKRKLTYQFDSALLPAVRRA
ELF1, sequence (P32519 whole entry): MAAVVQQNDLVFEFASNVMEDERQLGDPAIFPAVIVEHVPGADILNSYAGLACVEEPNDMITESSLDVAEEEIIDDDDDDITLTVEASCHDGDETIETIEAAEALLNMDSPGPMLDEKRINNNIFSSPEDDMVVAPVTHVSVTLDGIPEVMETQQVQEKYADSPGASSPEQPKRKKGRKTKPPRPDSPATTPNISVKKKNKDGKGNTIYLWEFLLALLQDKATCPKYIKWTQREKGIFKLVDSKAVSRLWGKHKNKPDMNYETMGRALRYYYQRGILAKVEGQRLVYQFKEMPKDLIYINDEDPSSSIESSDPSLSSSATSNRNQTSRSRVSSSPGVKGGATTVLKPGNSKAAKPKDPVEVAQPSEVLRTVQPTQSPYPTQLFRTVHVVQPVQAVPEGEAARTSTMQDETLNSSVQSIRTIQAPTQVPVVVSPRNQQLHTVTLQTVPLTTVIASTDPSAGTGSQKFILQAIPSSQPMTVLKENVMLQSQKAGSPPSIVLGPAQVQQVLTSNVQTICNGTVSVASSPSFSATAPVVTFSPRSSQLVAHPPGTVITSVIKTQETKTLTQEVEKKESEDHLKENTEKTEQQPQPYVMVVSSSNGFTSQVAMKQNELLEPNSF

Sequence: CGCCTA
- binding signal (FLI1): 1.17 fold enrichment (6-mer frequency, TF over GST control)
- binding signal (ELK1): 1.19 fold enrichment (6-mer frequency, TF over GST control)
- binding signal (GABPA): 1.15 fold enrichment (6-mer frequency, TF over GST control)
- binding signal (ERG): 1.14 fold enrichment (6-mer frequency, TF over GST control)
- binding signal (ELF1): 1.16 fold enrichment (6-mer frequency, TF over GST control)
- binding signal (EHF): 1.23 fold enrichment (6-mer frequency, TF over GST control)
- binding signal (SPI1): 1.13 fold enrichment (6-mer frequency, TF over GST control)
- binding signal (SPIB): 1.22 fold enrichment (6-mer frequency, TF over GST control)
- binding signal (ELK3): 1.24 fold enrichment (6-mer frequency, TF over GST control)

Sequence: GTGTTT
- binding signal (FLI1): 1.15 fold enrichment (6-mer frequency, TF over GST control)
- binding signal (ELK1): 1.19 fold enrichment (6-mer frequency, TF over GST control)
- binding signal (GABPA): 1.08 fold enrichment (6-mer frequency, TF over GST control)
- binding signal (ERG): 1.07 fold enrichment (6-mer frequency, TF over GST control)
- binding signal (ELF1): 1.16 fold enrichment (6-mer frequency, TF over GST control)
- binding signal (EHF): 1.09 fold enrichment (6-mer frequency, TF over GST control)
- binding signal (SPI1): 1.11 fold enrichment (6-mer frequency, TF over GST control)
- binding signal (SPIB): 1.16 fold enrichment (6-mer frequency, TF over GST control)
- binding signal (ELK3): 1.2 fold enrichment (6-mer frequency, TF over GST control)

Sequence: ACATGT
- binding signal (FLI1): 1.23 fold enrichment (6-mer frequency, TF over GST control)
- binding signal (ELK1): 1.14 fold enrichment (6-mer frequency, TF over GST control)
- binding signal (GABPA): 1.05 fold enrichment (6-mer frequency, TF over GST control)
- binding signal (ERG): 1.11 fold enrichment (6-mer frequency, TF over GST control)
- binding signal (ELF1): 1.19 fold enrichment (6-mer frequency, TF over GST control)
- binding signal (EHF): 1.09 fold enrichment (6-mer frequency, TF over GST control)
- binding signal (SPI1): 1.14 fold enrichment (6-mer frequency, TF over GST control)
- binding signal (SPIB): 1.15 fold enrichment (6-mer frequency, TF over GST control)
- binding signal (ELK3): 1.06 fold enrichment (6-mer frequency, TF over GST control)

Sequence: TATAGC
- binding signal (FLI1): 1.2 fold enrichment (6-mer frequency, TF over GST control)
- binding signal (ELK1): 1.22 fold enrichment (6-mer frequency, TF over GST control)
- binding signal (GABPA): 1.26 fold enrichment (6-mer frequency, TF over GST control)
- binding signal (ERG): 1.2 fold enrichment (6-mer frequency, TF over GST control)
- binding signal (ELF1): 1.21 fold enrichment (6-mer frequency, TF over GST control)
- binding signal (EHF): 1.17 fold enrichment (6-mer frequency, TF over GST control)
- binding signal (SPI1): 1.16 fold enrichment (6-mer frequency, TF over GST control)
- binding signal (SPIB): 1.18 fold enrichment (6-mer frequency, TF over GST control)
- binding signal (ELK3): 1.1 fold enrichment (6-mer frequency, TF over GST control)

Sequence: ACGAAC
- binding signal (FLI1): 1.11 fold enrichment (6-mer frequency, TF over GST control)
- binding signal (ELK1): 1.15 fold enrichment (6-mer frequency, TF over GST control)
- binding signal (GABPA): 1.19 fold enrichment (6-mer frequency, TF over GST control)
- binding signal (ERG): 1.15 fold enrichment (6-mer frequency, TF over GST control)
- binding signal (ELF1): 1.24 fold enrichment (6-mer frequency, TF over GST control)
- binding signal (EHF): 1.12 fold enrichment (6-mer frequency, TF over GST control)
- binding signal (SPI1): 1.1 fold enrichment (6-mer frequency, TF over GST control)
- binding signal (SPIB): 1.22 fold enrichment (6-mer frequency, TF over GST control)
- binding signal (ELK3): 1.13 fold enrichment (6-mer frequency, TF over GST control)

Sequence: ATTCTT
- binding signal (FLI1): 1.48 fold enrichment (6-mer frequency, TF over GST control)
- binding signal (ELK1): 1.44 fold enrichment (6-mer frequency, TF over GST control)
- binding signal (GABPA): 1.49 fold enrichment (6-mer frequency, TF over GST control)
- binding signal (ERG): 1.5 fold enrichment (6-mer frequency, TF over GST control)
- binding signal (ELF1): 1.51 fold enrichment (6-mer frequency, TF over GST control)
- binding signal (EHF): 1.45 fold enrichment (6-mer frequency, TF over GST control)
- binding signal (SPI1): 1.44 fold enrichment (6-mer frequency, TF over GST control)
- binding signal (SPIB): 1.56 fold enrichment (6-mer frequency, TF over GST control)
- binding signal (ELK3): 1.61 fold enrichment (6-mer frequency, TF over GST control)

Sequence: ATGTTG
- binding signal (FLI1): 1.31 fold enrichment (6-mer frequency, TF over GST control)
- binding signal (ELK1): 1.26 fold enrichment (6-mer frequency, TF over GST control)
- binding signal (GABPA): 1.22 fold enrichment (6-mer frequency, TF over GST control)
- binding signal (ERG): 1.26 fold enrichment (6-mer frequency, TF over GST control)
- binding signal (ELF1): 1.35 fold enrichment (6-mer frequency, TF over GST control)
- binding signal (EHF): 1.21 fold enrichment (6-mer frequency, TF over GST control)
- binding signal (SPI1): 1.3 fold enrichment (6-mer frequency, TF over GST control)
- binding signal (SPIB): 1.18 fold enrichment (6-mer frequency, TF over GST control)
- binding signal (ELK3): 1.21 fold enrichment (6-mer frequency, TF over GST control)
